Experimental data reported in PubChem BioAssay AID492953 (The Scripps Research Institute Molecular Screening Center, 2010).
Hit rate of the full screen: of about 340,000 compounds, about 4,200 (1.2%) were called active. Shown is part of a subset that was picked to be rich in actives. Values without a mark were called inactive.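 Rule for the calls: active = inhibition above the mean of all tested compounds plus 3 SD (cut at about 24% in these data); inactive = the rest.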

Each molecule was assayed against Platelet-activating factor acetylhydrolase IB subunit alpha2 (Homo sapiens) (UniProt P68402) (assay: inhibition of PAF acetylhydrolase 1b subunit 2 – biochemical, fluorescence polarization, human, primary screen (AID 492953;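 note: 0% = enzyme with DMSO and 100% = wells lacking PAFAH1B2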)). Settings: recombinant PAFAH1B2, FP-rhodamine activity probe, at 3.39 µM, stronger effect = higher value.
Sequence of Platelet-activating factor acetylhydrolase IB subunit alpha2 (Homo sapiens) (P68402 whole entry, looked up): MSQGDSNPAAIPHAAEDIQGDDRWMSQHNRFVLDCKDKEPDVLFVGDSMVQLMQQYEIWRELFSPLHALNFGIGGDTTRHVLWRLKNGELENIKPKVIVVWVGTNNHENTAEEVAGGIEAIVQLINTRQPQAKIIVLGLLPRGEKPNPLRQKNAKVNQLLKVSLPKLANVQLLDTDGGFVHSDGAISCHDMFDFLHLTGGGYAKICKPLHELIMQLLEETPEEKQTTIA
With `C=CCN(c1ccc(Cl)cc1)S(=O)(=O)c1cccc(C(=O)OCC(=O)N(C)C)c1` the inhibition was 27.3% (active). With `O=C(OCC(=O)N1CCN(C(=O)c2ccco2)CC1)c1ccc(Cl)c(Cl)c1` the inhibition was 2.92%. With `CC1(C)Cc2ccccc2-c2[nH]c(=S)[nH]c(=O)c21` the inhibition was 26.1% (active). `Cc1cc(OC(=O)c2ccc(OC(C)C)cc2)c([N+](=O)[O-])c(=O)[nH]1` gave an inhibition of 1.4%. In the case of `CC1CC(C)CN(S(=O)(=O)c2cccc(C(=O)N3C(=O)c4cccc(N)c4C3=O)c2)C1` (centres undefined), the inhibition is reported as 39.9% (active). Molecule `C=CCOc1ccc(/C=N/n2cncn2)cc1OC` has an inhibition of 6.27%. For `Cc1ccc(OCCNC(=O)CCNS(=O)(=O)c2ccc(Br)cc2)cc1`, the inhibition was 24.2% (active). Work on `CCC(C)[C@H]1COCCS(=O)(=O)N1Cc1ccc(C)cc1` (some centres undefined) yielded an inhibition of 7.04%. `Cc1cccc(NS(=O)(=O)c2ccc(C)c(C(=O)NCC(c3ccccc3)N(C)C)c2)c1` (centres undefined) gave an inhibition of 6.63%. With `O=C(O)CCSc1nnc(-c2ccccc2)n1-c1ccccc1` the inhibition was 24.4% (active). In the case of `CS(=O)(=O)Nc1ccccc1N=C(c1ccccc1)c1ccccc1`, the inhibition is reported as 5.79%. `Cc1ccccc1/C=C\c1nc(O)c([N+](=O)[O-])c(=O)[nH]1` was tested, and the inhibition was 9.97%. `COCC1CCN(C(=O)C2CCC(=O)N(Cc3cccc(C(F)(F)F)c3)C2)CC1` (centres undefined) gave an inhibition of -0.17%. For `O=C(NCCc1ccccn1)c1nc(Cn2cc([N+](=O)[O-])cn2)no1`, the inhibition was -4.12%. `CCCSc1nsc(N)n1` was tested, and the inhibition was 3.46%. `Cc1ccc(S(=O)(=O)NC(=O)N2CCCN(Cc3ccc(F)cc3)CC2)cc1` gave an inhibition of 9.06%. For `CCc1ccc(S(=O)(=O)Nc2cc3c(cc2N2CCCCC2)n(C)c(=O)c(=O)n3C)cc1`, the inhibition was 28.5% (active). With `Cc1nc2nc(C)c(NS(=O)(=O)c3ccc(C(C)(C)C)cc3)c(=O)n2[nH]1` the inhibition was 16.3%. `Cc1ccsc1-c1nc(CSCC(=O)NCCN2CCCC2)c(C)o1` was tested, and the inhibition was 0.8%. `Cc1ccc(C(=O)CN2C(=O)NC3(CCOc4ccccc43)C2=O)s1` (centres undefined) showed an inhibition of -1.4%. `O=C(C1CC1)N1CCN=C1SCc1ccc(Cl)cc1` gave an inhibition of 10.5%. For `Cc1ccc(C(=O)O)cc1S(=O)(=O)NCC1CCCO1` (centres undefined), the inhibition was -0.69%. `O=C1NC[C@@H](c2ccccc2)OC(=O)[C@H](Cc2ccc(F)cc2)CC/C=C/C[C@H]1CC(=O)N(CCO)Cc1ccccc1` was tested, and the inhibition was 53.8% (active). Work on `CC(=O)c1cccc(NC(=O)N2CCCC2C(=O)NCCc2ccccc2)c1` (centres undefined) yielded an inhibition of 4.97%. In the case of `COCc1[nH]nc2c1C(C1C=CCCC1)C(C#N)=C(N)O2` (centres undefined), the inhibition is reported as 4.96%. With `Cc1ccc(C(=O)N/C(=C/c2ccc(-c3cccc([N+](=O)[O-])c3)o2)C(=O)NCCCN(C)C)cc1` the inhibition was 1.95%. Work on `CC(=O)COc1ccc2c(-c3ccccc3)cc(=O)oc2c1` yielded an inhibition of -1.64%. `Cc1ccc(S(=O)(=O)NCCNC(C)c2ccc(Br)cc2)cc1` (centres undefined) was tested, and the inhibition was 23%. In the case of `CCc1nn(CC(=O)N2CCN(c3cc(C)ccc3C)CC2)c(=O)c2cc3occc3n12`, the inhibition is reported as 2.35%. `CC(=O)N1CCOc2ccc(S(=O)(=O)N3CCN(c4cccc(C(F)(F)F)c4)CC3)cc21` gave an inhibition of 3.14%. Molecule `COc1ccccc1C(=O)NCC(=O)OCC(=O)NNC(=O)c1ccc(Br)cc1` has an inhibition of 4.05%. `CCOC(=O)c1ccccc1OC(=O)Oc1ccccc1C(=O)OCC` was tested, and the inhibition was 4.58%. For `CC(=O)NC1=NC(=O)CS1`, the inhibition was -3.07%. Molecule `COc1ccccc1CCNC(=O)C1CCN(C(=O)/C=C/c2ccccc2)CC1` has an inhibition of 10.8%. With `Nc1cc(N)nc(SCc2ccc(Cl)cc2)n1` the inhibition was 24.1%. With `C=CCNC(=O)CCCC(=O)NCC=C` the inhibition was 2.09%. `Cc1ccc(S(=O)(=O)N2CCN(C(=O)CN3C(=O)NC(C)(c4ccc(Cl)cc4)C3=O)CC2)c(C)c1` (centres undefined) was tested, and the inhibition was 5.07%. With `CCC(C(=O)OCC(=O)Nc1ccccc1-c1ccccc1)c1ccccc1` (centres undefined) the inhibition was 7.25%. With `O=C(O)CCn1cc(/C=C/C(=O)c2ccc(Cl)cc2)c(-c2cccc(Br)c2)n1` the inhibition was 51.4% (active). With `COc1ccc(C(=O)NNc2cc(C)nc(NNC(=O)c3ccc(OC)cc3)n2)cc1` the inhibition was 24.3% (active). With `CC(=O)Nc1ccc(S(=O)(=O)NC2(C(F)(F)F)C(=O)Nc3c2c(=O)[nH]c(=O)n3Cc2ccccc2)cc1` (centres undefined) the inhibition was 24.4% (active). `Cc1cccc(NC(=S)NCCc2ccc(Cl)cc2)c1C` gave an inhibition of 13.9%. Work on `Nc1cccnc1Sc1ccccc1` yielded an inhibition of 4.02%. With `CCCCCCCCCCCC(=O)O` the inhibition was 30.2% (active). `O=C(Cc1ccc(S(=O)(=O)N2CCOCC2)s1)Nc1ccc(Br)c(C(F)(F)F)c1` showed an inhibition of -4.41%. `CC1(c2ccccc2)CC(C)(C)N(C(=O)c2cc([N+](=O)[O-])cc([N+](=O)[O-])c2)c2ccccc21` (centres undefined) gave an inhibition of -0.31%. Work on `O=C(Nc1ccccc1)N1CCC(C(=O)N2CCN(Cc3ccccc3)CC2)CC1` yielded an inhibition of 0.85%. For `N/C(=N\OC(=O)CCc1ccccc1)c1ccc(Cl)cc1`, the inhibition was 63.8% (active). Work on `Cc1nn(-c2ccccc2)c(C)c1/C=N/NC(=O)CSc1nc2ccccc2c(=O)n1-c1ccccc1` yielded an inhibition of 2.37%. For `O=C(c1ccc(Cl)c(S(=O)(=O)N2CCCCC2)c1)N1CCCCCC1`, the inhibition was -0.08%. `COc1ccccc1-c1noc(CSc2nc(C)cc(=O)[nH]2)n1` was tested, and the inhibition was 1.01%. In the case of `C=CCO/N=C(\C)c1c(O)c(C)c(-c2ccccc2)n(-c2ccccc2)c1=O`, the inhibition is reported as 31.5% (active). `COCC1CCCN(Cc2nc(-c3ccc4c(c3)OCO4)no2)C1` (centres undefined) gave an inhibition of 3.45%. Molecule `CC(C)c1nc(CNC(=O)CC2C(=O)NCCN2Cc2cccc(F)c2F)cs1` (centres undefined) has an inhibition of 3.42%. In the case of `CCC(CC)COC(=O)C1=C(C)NC(=O)NC1c1ccc([N+](=O)[O-])cc1` (centres undefined), the inhibition is reported as 28.2% (active). For `Cc1ccc(CCN2CC(C(=O)NCCc3ccccc3)CC2=O)cc1` (centres undefined), the inhibition was 7.51%. `O=C(CN1C(=O)CSC1=O)N1CCCC(Nc2ccc(F)cc2)C1` (centres undefined) was tested, and the inhibition was -1.15%. For `COc1ccc(/C(C)=N/N2CCOCC2)c(O)c1`, the inhibition was 3.71%. Molecule `COC(=O)C1=C(N)Oc2cc(C)[nH]c(=O)c2C1c1ccc(Cl)cc1` (centres undefined) has an inhibition of -2.03%. `O=c1[nH]c(/C=C\c2cccc(C(F)(F)F)c2)nc(O)c1[N+](=O)[O-]` was tested, and the inhibition was 27.5% (active). `CC(C)C(=O)Nc1cccc(NC(=S)NC(=O)C(c2ccccc2)c2ccccc2)c1` was tested, and the inhibition was -2.74%. Molecule `CCOCCOC(=O)C1=C(C)NC(=O)NC1c1ccc2c(c1)OCO2` (centres undefined) has an inhibition of -0.7%. `Nc1cc(OC(=O)c2ccccc2Br)nn1S(=O)(=O)c1ccccc1` gave an inhibition of -1.3%. In the case of `O=C(CCS(=O)(=O)c1ccc(Br)cc1)NCCc1ccc(Cl)cc1`, the inhibition is reported as 25.1% (active). For `COc1ccc(CCNC(=O)c2ccc(NC(=O)CC3SC(N4CCCCC4)=NC3=O)cc2)cc1OC` (centres undefined), the inhibition was 1.09%. Work on `C=CCn1c(C(C)NC(=O)CC)nc2ccccc21` (centres undefined) yielded an inhibition of 0.58%. In the case of `COc1ccc(CNC(=O)c2cc(=O)c3c(C)cc(C)cc3o2)cc1`, the inhibition is reported as -0.18%. In the case of `CN(C)C(=O)COC(=O)c1cccc(S(=O)(=O)N2CC3(C)CC2CC(C)(C)C3)c1` (centres undefined), the inhibition is reported as 15.9%. `CCCCNC(=O)N(O)C1N(/N=C/c2ccccc2O)C(=S)SC1(C)C` (centres undefined) gave an inhibition of 4.39%. Molecule `COc1ccc(CC(=O)Nc2nc(-c3ccc(F)c(F)c3)cs2)cc1OC` has an inhibition of 4.28%. `CCc1cccc(CC)c1NC(=O)COc1ccccc1C(=O)c1cc(C#N)c(=O)n(C2CCCCC2)c1` was tested, and the inhibition was 2.15%. `CCc1nnc(NC(=O)c2cccc(S(=O)(=O)N(C)c3ccc(OC)cc3)c2)s1` gave an inhibition of 10.2%. `Cc1cccc(NS(=O)(=O)c2ccc([N+](=O)[O-])cc2)n1` was tested, and the inhibition was 1.97%. `COC(=O)[C@@H]1C[C@H]2CC[C@H](O)C[C@H]2N1Cc1ccc(N2CCN(C)CC2)cc1` gave an inhibition of -3.13%. `CSc1ncnc2c1ncn2CC(=O)C1CCC2C3CCC4=CC(=O)CCC4(C)C3CCC12C` (centres undefined) gave an inhibition of 3.57%. With `Cc1cc(C)c(NC(=O)CN2CCOCCOCCOCCOCC2)c(C)c1` the inhibition was 0.53%. `COc1ccc(CN2CCN(C(=O)c3cc(C4CC4)nn3-c3ccccc3)CC2)cc1F` was tested, and the inhibition was 2.17%. Work on `O=C(NCc1cccc(Cl)c1)C1=CC=CN2CCS(=O)(=O)N=C12` yielded an inhibition of 6%. For `O=C(CNC(=O)c1cc(S(=O)(=O)N2CCOCC2)ccc1N1CCCC1)Nc1ccc(F)c(F)c1`, the inhibition was -4.31%. With `Cc1ccc(S(=O)(=O)n2oc(=O)c(C3CCCCC3)c2N)cc1` the inhibition was 30.4% (active). In the case of `O=c1[nH]c(CCl)nc2cc(-c3ccc(Cl)cc3)sc12`, the inhibition is reported as 43.4% (active). `CCOCc1nnc(NC(=O)CSc2ccc(C)cc2)s1` showed an inhibition of -28.2%. Molecule `CCNC(=S)NNC(=O)Cc1ccccc1` has an inhibition of 0.2%. For `CCCCC(=O)NNC(=S)NC(=O)C(c1ccccc1)c1ccccc1`, the inhibition was 27.4% (active). Molecule `CCN(CC(=O)Nc1c(F)cccc1F)C(=O)c1ccc(-c2ccccc2)cc1` has an inhibition of 3.05%. Work on `COc1ccc(-c2cn(-c3ccc(C)cc3)c(=O)n2CC(=O)Nc2ccc(OC)c(OC)c2)cc1` yielded an inhibition of 2.69%. For `O=C1CCC/C=C/C[C@@H](CC(=O)N(CCO)Cc2ccccc2)C(=O)NC[C@H](c2ccccc2)O1`, the inhibition was -0.45%. With `CC/C(=C(/c1ccccc1)c1ccc(OCC[N+](C)(C)C)cc1)c1ccccc1` the inhibition was 8.4%. Work on `CC1(C)Cc2ccccc2/C(=C/C(=O)c2ccccc2)N1` yielded an inhibition of -0.07%. `CCOc1cc(/C=N/NC(=O)c2cccc(S(=O)(=O)N3CCOCC3)c2)ccc1OCC(=O)N(C)C` showed an inhibition of 2.5%. With `Cn1c(=O)c(=O)n(C)c2cc(S(=O)(=O)CCC(=O)N3CCCCC3)ccc21` the inhibition was 5.13%. In the case of `CCOc1cc(/C=C(/C#N)c2ccc(Cl)cc2)cc(Cl)c1OCC(=O)O`, the inhibition is reported as 71.1% (active). `C/C(Cn1nnc2ccccc21)=N\OC(=O)c1cc(F)c(F)cc1Cl` was tested, and the inhibition was 25.1% (active). For `COc1ccc(C(=O)NNS(=O)(=O)c2ccc(C)cc2)cc1`, the inhibition was 6.56%.
